For 7 molecules, Potency, outcome and max response results are on record in PubChem BioAssay (NCATS).

Each structure is given as a SMILES string. Where “and” joins values, the source holds several entries; their conditions need not be identical. Equal entries are not always repeated. Results filed as inconclusive are left out. Calls of active or inactive are those of the source. Unless noted, the call rests on the fitted dose curve; in most records, active means well fitted curve in the direction sought with a large enough effect; inconclusive means small, poorly fitted or top-dose-only effect, or another doubt; inactive means no such curve, though single readings can be large; an effect the other way counts as inactive or inconclusive.

Test [1] in a line: Cell Viability - Jurkat (AID 426;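 active means dose-dependent loss of cell ATP signal giving a full or clear fitted curve, ranked by lower potency value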;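 further: potency means the concentration at half of the fitted maximal effect; cells exposed to compound for 40 hours at 37 °C before ATP read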). Conditions: qHTS. A digest of the protocol:
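Cytotoxicity was scored as loss of cellular ATP, measured by luciferase-based luminescence, in Jurkat clone E6-1 cells after 40 h compound treatment; tamoxifen and doxorubicin served as positive controls.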

The nature of test [2]: Cell Viability - Hek293 (AID 427;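 active means compounds whose dose-response curve shows a full or clear partial loss of cell viability, called from curve shape rather than a numeric limit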;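 further: potency means the concentration at half of the fitted maximal effect; cells exposed to compound for 40 hours at 37 °C before reading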). As to conditions: qHTS. An outline of the steps:
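Luminescent ATP read-out (CellTiter-Glo, 20 min RT) after 40 hr compound exposure at 37 °C in complete medium. Signal normalized to DMSO (basal) and 100 uM tamoxifen (100% inhibition); concentration-response fitted with the standard Hill equation to give AC50.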
(In general: Quantitative high-throughput screening tests each substance at several concentrations.)

The nature of test [3]: Cell Viability - SH-SY5Y (AID 544).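 Further: cells exposed to compound for 40 hours; 0% = DMSO alone and -100% = 100 µM tamoxifen; nearly all actives have a fitted effect of over 55% in size.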 As to conditions: SH-SY5Y neuroblastoma cell viability; viability change, negative = cytotoxic: at 92.2 µM (top of the series). A digest of the protocol: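 Quantitative HTS in SH-SY5Y neuroblastoma cells, 40 hr treatment at 37 °C, ATP content by luciferase luminescence; AC50 from Hill fits.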
Test [4] concerns the target Cytochrome P450 3A4 (Homo sapiens) (UniProt P08684). Nature of the test: qHTS Assay for Inhibitors and Substrates of Cytochrome P450 3A4 (AID 884). Further: nearly all actives have a fitted effect of over 50% in size. Further: potency means the concentration at half of the fitted maximal effect. As to conditions: recombinant CYP3A4, Luciferin-PPXE luminescence; series mostly up to 57.1 µM. A digest of the protocol: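 Luminescent readout of luciferin produced by CYP3A4 (20 nM) dealkylation of Luciferin-PPXE, 25 uM (its KM). NADPH-driven reaction ran 60 min at RT after 10 min compound preincubation; data scaled to 57 uM ketoconazole as 100% inhibition.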

Test [5] in a line: MultiTox-Fluor Cytotoxicity Assay - LYMP1-002 - Dead Cells (AID 960).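 Further: 0% = DMSO and 100% = tetraoctylammonium bromide; nearly all actives have a fitted effect of over 60% in size.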 As to conditions: LYMP1-002 lymphoblastoid cells, dead-cell protease fluorescence; series mostly up to 46.1 µM. An outline of the steps: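 Concentration-dependent increases in membrane-leaked protease activity are quantified in LYMP1-002 cells after 16 hr treatment; values are normalized against DMSO and tetraoctylammonium bromide (15 uM) controls and AC50 derived by Hill modeling.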

Test [6] is described as follows: Cell Viability - LYMP2-019 (AID 973). Further: nearly all actives have a fitted effect of over 55% in size. Further: potency means the concentration at half of the fitted maximal effect. As to conditions: LYMP2-019 lymphoblastoid cell line viability; series mostly up to 92.2 µM. A digest of the protocol: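 AC50 values come from Hill-equation modelling of qHTS concentration-response curves, where viability is measured as luciferase-based ATP luminescence in the lymphoblastoid line after 24 hr compound exposure in complete culture medium.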

Test [7] can be described thus: Cell Viability - LYMP2-010 (AID 981).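 Further: cells exposed to compound for 24 hours at 37 °C; nearly all actives have a fitted effect of over 55% in size.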 Further: potency means the concentration at half of the fitted maximal effect. As to conditions: LYMP2-010 lymphoblastoid cell viability, qHTS; series mostly up to 92.2 µM. A digest of the protocol: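 This 24 hr viability screen uses LYMP2-010 lymphoblastoid cells, quantifies ATP via luciferase luminescence, and derives AC50 from Hill fits of qHTS concentration-response data.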
The nature of test [8]: Cell Viability - LYMP2-024 (AID 988).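 Further: cells exposed to compound for 24 hr at 37 °C; nearly all actives have a fitted effect of over 60% in size.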 Further: potency means the concentration at half of the fitted maximal effect. Conditions: LYMP2-024 lymphoblastoid cell viability; series mostly up to 92.2 µM. A digest of the protocol:
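Cells at 2500 per well received compound for 24 hr after a 5 hr settling period. Viability was scored by CellTiter-Glo luminescence, with AC50 from Hill fits.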

The nature of test [9]: Cell Viability - LYMP1-002 - Assay at 40 hr (AID 994).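 Further: 0% = DMSO only and full inhibition = 92 µM tetraoctylammonium bromide; nearly all actives have a fitted effect of over 60% in size.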 As to conditions: LYMP1-002 lymphoblastoid cell viability; series mostly up to 92.2 µM. An outline of the steps: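 Concentration-dependent ATP loss after 40 hr treatment at 37 C defined toxicity; AC50 values were obtained by fitting the standard Hill equation.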
The target in test [10] is Peroxisome proliferator-activated receptor gamma (Homo sapiens) (UniProt P37231). The test is described as follows: qHTS assay for small molecule agonists of peroxisome proliferator-activated receptor gamma signaling (AID 588536; active means well fitted curve in the direction sought with a large enough effect in the signal ratio, with a control signal flat, not every such curve was filed as active; the % refers to the signal ratio;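 further: 0% = DMSO basal wells and 100% = rosiglitazone at 2 µM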). As to conditions: HEK293 PPARg-UAS-bla, beta-lactamase ratio, 16 h, percent of rosiglitazone response, DMSO as zero; series mostly up to 76.7 µM. An outline of the steps: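 Compound treatment: 16 h, 37 C, HEK293 GeneBLAzer cells. Detection: CCF4, 2 h RT. Values: Hill-fit EC50, efficacy as % of 2 uM rosiglitazone.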
Peroxisome proliferator-activated receptor gamma (Homo sapiens), sequence (P37231 whole entry, looked up): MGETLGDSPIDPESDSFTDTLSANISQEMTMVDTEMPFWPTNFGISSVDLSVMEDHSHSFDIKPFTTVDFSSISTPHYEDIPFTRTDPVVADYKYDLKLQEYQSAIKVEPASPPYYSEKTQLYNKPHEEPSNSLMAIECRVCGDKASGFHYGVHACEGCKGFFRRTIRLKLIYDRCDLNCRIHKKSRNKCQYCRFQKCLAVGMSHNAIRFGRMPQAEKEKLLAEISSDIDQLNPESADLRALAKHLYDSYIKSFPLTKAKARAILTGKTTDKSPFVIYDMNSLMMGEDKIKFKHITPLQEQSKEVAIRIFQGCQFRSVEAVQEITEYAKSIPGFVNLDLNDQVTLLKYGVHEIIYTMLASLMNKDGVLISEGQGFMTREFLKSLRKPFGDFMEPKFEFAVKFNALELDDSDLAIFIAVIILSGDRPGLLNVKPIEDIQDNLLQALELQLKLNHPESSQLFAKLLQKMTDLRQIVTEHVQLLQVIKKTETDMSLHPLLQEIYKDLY

The target in test [11] is Thyroid hormone receptor beta (Homo sapiens) (UniProt P10828). The test is described as follows: qHTS assay for small molecule agonists of thyroid hormone receptor beta signaling (AID 588545; calls by dose curve). Conditions: TR-UAS-bla GripTite HEK 293, beta-lactamase ratio, agonist mode, 18 h; series mostly up to 76.7 µM. An outline of the steps:
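In this cell-based screen, titrated compounds act on HEK 293 cells held in medium with 2% charcoal/dextran FBS, NEAA and pyruvate for 18 hrs at 37 C. Responses are expressed relative to T3 (10 nM) as 100% and basal DMSO as 0%.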

A short description of test [12]: qHTS assay for small molecule antagonists of retinoid X receptor alpha signaling (AID 588546).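 Further: cells stimulated with 9-cis-retinoic acid as agonist; on the % scale 0 is the no-effect control and ±100 the full control effect.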 Conditions: HEK293T RXRa-UAS-bla, beta-lactamase ratio, antagonist mode; measured here: W530 green channel, cytotoxicity proxy. An outline of the steps: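 Beta-lactamase reporter inhibition, read as CCF4 fluorescence ratio (ex 405, em 460/530 nm) after 2 h at RT. HEK293T UAS-bla cells, 2500/well, were stimulated with 9-cis-RA at 500 or 100 nM final alongside test compound for 18 h at 37 C.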

In test [13] the target is Tumor necrosis factor (Homo sapiens) (UniProt P01375). The test is described as follows: qHTS assay to identify small molecules that stimulate Tumor Necrosis Factor-alpha (TNF-alpha) secretion (AID 651757; active means well fitted curve in the direction sought with a large enough effect in the signal ratio; the % refers to the signal ratio; further: 0% is about no effect). As to conditions: Human cells, HTRF 665/615 ratio; series mostly up to 92.2 µM. A digest of the protocol:
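Using 3000 THP-1 cells per well, compounds and controls were applied for 17 hrs at 37 C. Detection followed with two labeled anti-TNF-alpha antibodies (cryptate donor, XL665 acceptor) for 3 hr at room temperature, measured by TR-FRET.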

Test [14] is described as follows: qHTS assay for small molecule antagonists of the retinoid-related orphan receptor gamma (ROR-gamma) signaling pathway - cell viability counter screen (AID 720652; active means well fitted curve in the direction sought with a large enough effect in the repeat runs; an effect the other way counts as inactive or inconclusive;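 further: CHO reporter cells with doxycycline-induced ROR-gamma expression; compound exposure lasted 16 hr before ATP read; on the % scale 0 is the no-effect control and ±100 the full control effect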). As to conditions: RORgamma reporter cell line viability counter screen; series mostly up to 92.2 µM. A digest of the protocol: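 ATP-based viability readout in the ROR-gamma reporter CHO cells after 16 hr compound exposure under doxycycline induction.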

Test [15] addresses Nuclear receptor subfamily 1 group I member 2 (Rattus norvegicus) (UniProt Q9R1A7). Nature of the test: qHTS assay for small molecule activators of the rat pregnane X receptor (rPXR) signaling pathway (AID 651751; call rule not given here; further: 0% is about no effect). As to conditions: rPXR reporter cells, luciferase (One-Glo), 24 h.
A short description of test [16]: Cell Viability - Mesenchymal (AID 546).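 Further: cells exposed to compound for 40 hours before reading; 0% = DMSO only and -100% = 100 µM tamoxifen.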 As to conditions: mesenchymal cells viability, qHTS; series mostly up to 91.7 µM. An outline of the steps:
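CellTiter-Glo luminescence (intracellular ATP, 20 min room temperature) after 40 hr compound exposure at 37 °C of 1000 glomerulus-derived human kidney mesenchymal cells/well; AC50 values obtained by fitting qHTS concentration-response data to the Hill equation.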

A short description of test [17]: Cell Viability - LYMP2-005 (AID 967).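 Further: plate controls were DMSO only for no effect and 92 µM tetraoctylammonium bromide control for full effect.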 As to conditions: LYMP2-005 lymphoblastoid cell viability; series mostly up to 92.2 µM. A digest of the protocol:
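Human lymphoblastoid LYMP2-005 cells, 2,500 per well in complete medium, rested 5 h at 37C then compound-treated 24 h at 37C. Intracellular ATP read by CellTiter-Glo luminescence after 30 min at room temperature; AC50 from Hill-equation fits of concentration-response data.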

Test [18] is described as follows: Cell Viability - LYMP2-026 (AID 989). Further: on the % scale 0 is the no-effect control and ±100 the full control effect; nearly all actives have a fitted effect of over 50% in size. As to conditions: LYMP2-026 lymphoblastoid cell viability, qHTS; series mostly up to 92.2 µM. A digest of the protocol:
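Acute toxicity screen in complete culture medium, with 24 hr compound exposure at 37 C. Viability read as cellular ATP via luciferase reaction, with tetraoctylammonium bromide (6.4pM to 92 uM) as positive control.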

Test [19] can be described thus: qHTS assay for small molecule agonists of retinoid X receptor alpha signaling (AID 588544; calls by dose curve). As to conditions: HEK293T RXRa-UAS-bla, beta-lactamase reporter, 18 h; 530 nm emission.
In test [20] the target is Retinoic acid receptor RXR-alpha (Homo sapiens) (UniProt P19793). The description is as above. As to conditions: HEK293T RXRa-UAS-bla, beta-lactamase reporter, 18 h; series mostly up to 76.7 µM.
Retinoic acid receptor RXR-alpha (Homo sapiens), sequence (P19793 whole entry, looked up): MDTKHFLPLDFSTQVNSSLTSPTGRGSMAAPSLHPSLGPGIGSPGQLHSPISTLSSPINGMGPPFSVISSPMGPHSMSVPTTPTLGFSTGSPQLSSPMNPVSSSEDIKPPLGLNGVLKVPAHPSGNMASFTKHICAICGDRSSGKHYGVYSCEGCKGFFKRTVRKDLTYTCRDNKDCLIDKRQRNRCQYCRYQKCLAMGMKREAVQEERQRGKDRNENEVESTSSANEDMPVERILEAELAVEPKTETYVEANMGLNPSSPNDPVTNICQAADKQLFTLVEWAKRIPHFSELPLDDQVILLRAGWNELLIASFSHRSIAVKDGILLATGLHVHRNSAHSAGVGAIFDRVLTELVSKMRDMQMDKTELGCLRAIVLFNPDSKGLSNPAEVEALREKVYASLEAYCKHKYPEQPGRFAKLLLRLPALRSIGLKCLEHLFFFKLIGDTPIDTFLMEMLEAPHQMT

Tumor necrosis factor (Homo sapiens), sequence (P01375 whole entry, looked up): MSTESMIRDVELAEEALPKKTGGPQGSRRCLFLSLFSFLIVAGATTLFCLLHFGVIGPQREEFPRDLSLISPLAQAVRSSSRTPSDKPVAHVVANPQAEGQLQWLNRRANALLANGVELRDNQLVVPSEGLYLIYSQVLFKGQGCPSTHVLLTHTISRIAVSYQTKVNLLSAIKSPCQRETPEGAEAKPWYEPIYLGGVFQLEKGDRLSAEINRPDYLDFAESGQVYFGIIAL
Thyroid hormone receptor beta (Homo sapiens), sequence (P10828 whole entry, looked up): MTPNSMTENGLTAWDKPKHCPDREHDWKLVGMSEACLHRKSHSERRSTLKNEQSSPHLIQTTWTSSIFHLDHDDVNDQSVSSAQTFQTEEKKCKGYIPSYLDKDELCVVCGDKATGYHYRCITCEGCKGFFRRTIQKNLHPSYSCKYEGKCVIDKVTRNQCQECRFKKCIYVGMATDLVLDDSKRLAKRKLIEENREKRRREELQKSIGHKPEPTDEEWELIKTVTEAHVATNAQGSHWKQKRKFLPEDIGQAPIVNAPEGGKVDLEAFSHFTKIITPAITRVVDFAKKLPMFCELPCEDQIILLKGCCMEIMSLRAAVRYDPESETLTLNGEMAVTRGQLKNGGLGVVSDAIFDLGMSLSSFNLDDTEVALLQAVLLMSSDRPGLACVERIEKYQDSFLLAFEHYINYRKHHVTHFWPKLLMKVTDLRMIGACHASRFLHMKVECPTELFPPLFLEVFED
Cytochrome P450 3A4 (Homo sapiens), sequence (P08684 whole entry, looked up): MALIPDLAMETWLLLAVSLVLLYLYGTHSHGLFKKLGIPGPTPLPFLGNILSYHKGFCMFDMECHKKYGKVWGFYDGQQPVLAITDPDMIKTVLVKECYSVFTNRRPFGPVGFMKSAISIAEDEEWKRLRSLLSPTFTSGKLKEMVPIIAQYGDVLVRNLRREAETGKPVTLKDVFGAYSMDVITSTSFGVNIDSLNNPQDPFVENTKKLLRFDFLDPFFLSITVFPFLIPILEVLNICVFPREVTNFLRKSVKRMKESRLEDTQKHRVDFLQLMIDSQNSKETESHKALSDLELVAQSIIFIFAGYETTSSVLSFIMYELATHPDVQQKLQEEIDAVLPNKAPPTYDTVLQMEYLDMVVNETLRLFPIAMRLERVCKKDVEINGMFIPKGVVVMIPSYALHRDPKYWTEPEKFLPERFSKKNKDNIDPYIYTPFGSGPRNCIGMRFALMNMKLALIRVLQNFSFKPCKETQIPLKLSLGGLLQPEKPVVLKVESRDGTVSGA
Nuclear receptor subfamily 1 group I member 2 (Rattus norvegicus), sequence (Q9R1A7 whole entry, looked up): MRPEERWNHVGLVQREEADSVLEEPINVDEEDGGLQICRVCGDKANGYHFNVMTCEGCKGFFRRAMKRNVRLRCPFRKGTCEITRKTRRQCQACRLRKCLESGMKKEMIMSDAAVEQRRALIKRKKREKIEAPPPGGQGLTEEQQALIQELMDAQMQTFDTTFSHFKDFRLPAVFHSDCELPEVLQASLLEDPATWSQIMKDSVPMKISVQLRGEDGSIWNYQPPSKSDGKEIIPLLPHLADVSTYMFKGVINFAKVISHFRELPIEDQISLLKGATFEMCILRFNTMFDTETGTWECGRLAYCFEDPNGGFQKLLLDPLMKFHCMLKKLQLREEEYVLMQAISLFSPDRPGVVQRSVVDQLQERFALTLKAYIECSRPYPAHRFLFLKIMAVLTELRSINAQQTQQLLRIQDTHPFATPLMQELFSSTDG

For the molecule `OC[P+](CO)(CO)CO`, the Potency in [1] was 31.3 µM (inactive); in test [2], > 92 µM (inactive); in [6], 15.8 µM (active); in [7], 20 µM (active); in test [8] it was 7.94 µM (active). Moreover, the Potency result in test [3], in test [4], in test [5], in test [9], in test [11] and in [14] was “inactive” in each case. The outcome in [10] and in test [13] was inactive. For the same molecule, the max response is 5.58% and 5.35% in test [12]; -2.2% (inactive) and -0.448% (inactive) in test [15].

Consider `C=CC(=O)OCC(C)C`, for which the Potency in [1] and in test [2] was > 92 µM (inactive) each time. Besides, the Potency entry in [3], in [16], in test [4], in test [5], in test [17] and in [6] was “inactive” throughout. Moreover, the Potency entry in test [7], in [8], in test [18], in test [9], in test [11] and in test [14] was “inactive” in each case. Further, the outcome in test [10], in [20] and in [13] was inactive. For the same molecule, the max response in test [19] was -3.12%; in test [12], 4.12%; in test [15], -2.18% (inactive).

`ClC=CCl`: the Potency in test [1] and in test [2] was > 92 µM (inactive) each time. Moreover, the Potency result in [3], in test [4], in test [5], in test [6], in test [7] and in [8] was “inactive” in each case. Also, the Potency result in test [18], in test [9], in test [11] and in test [14] was “inactive” throughout. The max response in test [19] was -1.25%; in test [12] it was -4.87%; in test [15], -4.21% (inactive). The outcome in test [20] and in [13] was inactive.

`C=C(C)CCl`: the Potency in [1] and in [2] was > 92 µM (inactive) in each case. The Potency entry in [3], in [16], in test [4], in test [5], in test [17] and in test [6] was “inactive” in each case. The Potency entry in test [7], in test [8], in test [18], in test [9], in test [11] and in [14] was “inactive” throughout. Besides, the outcome in test [10], in test [20] and in [13] was inactive. Further, the max response in test [19] is -6%; in test [12], -2.4%; in test [15], -1.42% (inactive).

Regarding `Oc1c(Cl)c(Cl)cc(Cl)c1Cl`, in test [1], the Potency is 49.1 µM (active). For the same molecule, the Potency entry in test [4], in [5], in test [17], in test [6], in test [7] and in test [8] was “inactive” throughout. Further, the Potency result in [18] and in test [9] was “inactive” throughout. Further, the outcome in test [10], in [20] and in test [13] was inactive. The values for the max response in test [19], in test [12] and in [15] were 19.2%, -8.85% and -8.76% (inactive), respectively.

As for `Cc1ccc2c(c1N)C(=O)c1ccccc1C2=O`, the Potency is > 92 µM (inactive) in test [1], > 92 µM (inactive) in test [2] and 5.01 µM (active) in test [4]. Further, the Potency entry in [3], in [17], in test [6], in test [7], in test [8] and in test [18] was “inactive” throughout. Moreover, the Potency entry in [9] and in test [11] was “inactive” throughout. Besides, the result in test [10] and in test [20] was inactive. In addition, the max response in test [19] is -11.3% and 17.2%; in test [12] it was -0.33% and -4.6%.

Turning to `CSSC`, the Potency in test [1] and in test [2] was > 92 µM (inactive) each time. In addition, the Potency result in test [3], in test [4], in test [5], in test [17], in test [6] and in [7] was “inactive” each time. For the same molecule, the Potency entry in test [8], in test [18], in test [9], in test [11] and in test [14] was “inactive” in each case. For the same molecule, the max response in test [19] is 1.16%; in test [12] it was -12.8%; in test [15], -2.6% (inactive). In addition, the molecule was called inactive in test [20] and in test [13].
